The subject of this assay is RET. Conditions: concentration: 1 μM, replicates: in singlicate; n = 1.
Consider `COc1ccc(Nc2nccc(NCCNC(=O)Nc3cc(C)ccc3C)n2)cc1` [GSK1379899], for which the “%Inh” value was found to be 16%. The same measure for `Cn1cnc2c(N)ncnc21` [SKF-97623]: 0%; for `Fc1ccc(-c2nc[nH]c2-c2ccncc2)cc1` [SB-217360]: 0%.

Take `CNc1nc(-c2ccc3c(N)n[nH]c3c2)cc(N2C[C@@H](C(=O)Nc3ccccc3)CC[C@H]2C)n1` [GSK2298859]: the “%Inh” value stood at 4%.

In the case of `Nc1ncnc2occ(-c3ccc4c(c3)CCN4C(=O)Cc3cc(F)ccc3F)c12` [GSK2645446], the “%Inh” value is reported as 10%. The same measure for `COc1ccc2cc(-c3nc(-c4ccccc4C(C)C)[nH]c3-c3ccncc3)ccc2c1` [SB-660566]: 4%; for `COc1cc2ncnc(Nc3cccc(Br)c3)c2cc1OC.Cl` [GI230329]: 47%. As to `CC(=O)c1cccc(NC(=O)NC2CCN(c3ccnc(Nc4ccc(F)cc4)n3)C2)c1` (stereo not shown) [GSK1379710], the “%Inh” value worked out at 0%. Take `Cc1c(Cn2c3ccccc3n3c(=O)cc(N4CCOCC4)nc23)cccc1C(F)(F)F` [GSK2306394]: the “%Inh” value is reported as 0%. Next, `CCc1ccc(-c2ccc3c(c2)-c2n[nH]cc2S(=O)(=O)N3C)cc1`: 25%.

On to `COc1ccc(-c2coc3ccc(-c4nnc(C)o4)cc23)cc1`, for which the “%Inh” value is 0%. As for `COc1cccc(CNC(=O)NC2CCN(c3ccnc(Nc4ccc(F)cc4)n3)C2)c1` (stereo not shown) [GSK1379723], the “%Inh” value is 8%. Next, `COC(=O)C(Cc1ccccc1)NC(=O)NC1CCN(c2ccnc(Nc3ccc(F)cc3)n2)C1` (stereo not shown) [GSK1379714]: 21%. With `COc1ccc(Nc2nccc(N3CCC(NC(=O)C(C)c4ccc(Cl)cc4)C3)n2)cc1` (stereo not shown) [GSK1379735], the “%Inh” value was found to be 2%. In the case of `Cc1ccccc1Cn1ccn2c(=O)cc(N3CCOCC3)nc12` [GSK2269905], the “%Inh” value worked out at 0%. The same measure for `NS(=O)(=O)c1cccc(N/C=C2\C(=O)Nc3ccc(S(=O)(=O)Cc4c(Cl)cccc4Cl)cc32)c1` [GSK398099]: 0%; for `O=c1cc(N2CCOCC2)nc2n(Cc3ccccc3F)ccn12` [GSK2297428]: 0%; for `CC[C@@H]1CO[C@H](C(=O)Nc2ccccc2)CN1c1cc(-c2ccc3c(N)n[nH]c3c2)nc(NC)n1` [GSK2376236]: 11%. The same measure for `CNc1nc(-c2ccc3c(N)n[nH]c3c2)cc(N2C[C@@H](C(=O)NC3CCCCC3)OC[C@H]2C)n1` [GSK2375584]: 4%; for `O=c1cc(N2CCOCC2)nc2n(Cc3cccc(Cl)c3Cl)c3ccccc3n12` [GSK2299009]: 52%. The same measure for `c1ccc(-c2ccnc3[nH]ccc23)cc1` [SB-693578]: 0%.

For the molecule `Cn1cncc1C(=O)NC1CCN(c2ccnc(Nc3ccc(F)cc3)n2)C1` (stereo not shown) [GSK1379717], the “%Inh” value stood at 0%. As to `COc1ccc(Nc2nccc(N3CCC(NC(=O)c4cc5ccccc5s4)C3)n2)cc1` (stereo not shown) [GSK1379738], the “%Inh” value was 14%. Next, `COc1ccc(CSc2nnc(-c3ccc4ncsc4c3)o2)cc1C(F)(F)F`: 0%; `COC(=O)C(NC(=O)NC1CCN(c2ccnc(Nc3ccc(F)cc3)n2)C1)c1ccccc1` (stereo not shown) [GSK1379712]: 2%; `CS(=O)(=O)Cc1ccc(Nc2nccc(-c3c(-c4cccc(NC(=O)C5CCCCC5)c4)nn4ncccc34)n2)cc1` [GSK350559]: 34%. With `Cc1ccc(-c2nc(Nc3ccncc3)c3ccccc3n2)s1` [GSK189015], the “%Inh” value is 13%. Next, `Cc1ccc(NC(=O)Nc2ccc(Cl)c(C(F)(F)F)c2)cc1-c1ccc(C(=O)Nc2ccncc2)cc1` [GSK1398470]: 28%.

For `CC(C)c1cc(-c2ccc3c(N)n[nH]c3c2)nc(N)n1` [GSK2250882], the “%Inh” value is listed as 0%. Next, `Cc1nccc(-c2c(-c3ccc(F)cc3)ncn2CCCN2CCOCC2)n1.Cl` [SB-282975]: 6%; `FC(F)(F)c1ccccc1-c1cc(-c2c[nH]nc2-c2ccccn2)ccn1` [GW679396]: 11%; `Cc1ccc(NC(=O)Nc2ccccc2)cc1-c1ccc(C(=O)Nc2ccncc2)cc1` [GSK1398471]: 13%.

In the case of `Cn1cncc1-c1cc2c(Nc3ccc(OCc4ccccc4)cc3)ncnc2cn1` [GW281179], the “%Inh” value is given as 5%. Next, `Nc1nccc(-c2c(-c3ccc(F)cc3)ncn2C2CCN(Cc3ccccc3)CC2)n1` [SB-219980]: 6%; `Cc1c(Cn2c(C)c(C)n3c(=O)cc(N4CCOCC4)nc23)cccc1C(F)(F)F` [GSK2328680]: 4%. The same measure for `COc1ccc(Nc2nccc(-c3ccc(NC(=O)c4cc5cc(F)ccc5[nH]4)cc3)n2)cc1` [GSK1229496]: 0%; for `Fc1ccc(-c2nc3n(c2-c2ccncc2)CCS3)cc1` [GI98581]: 22%.

Values taken from paper PMC5540273 (PLoS ONE, 2017).
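Note: KINOMEscan kinase panel screen.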
